# Assay results: PubChem BioAssay (NCATS)
# Active and inactive are the calls of the source. The rule behind the calls is not given here.
# Conditions: Ebola virus entry assay, ratio channel
Compound,AC50,outcome
CN(C)CCCOc1nn(Cc2ccccc2)c2ccccc12,3.55 µM (active),
COc1ccc(/C=C/C(=O)c2ccc(OC)cc2OC)cc1,,inactive
CCN(CC)CCOc1ccc(Cc2ccccc2)cc1,3.55 µM (active),
Cc1c(C)n(Cc2ccccc2)c2ccc(C(=O)OCCN(C)C)cc12,3.16 µM (active),
CCC(C(=O)OCCN1CCOC(c2ccccc2)C1C)c1ccccc1 (stereo not drawn),28.2 µM (active),
CO[C@@H]1[C@@H](O[C@@H]2O[C@H](C)[C@@H](O[C@H]3C[C@@](C)(O)[C@@H](O)[C@H](C)O3)[C@H](N(C)C)[C@H]2O)[C@@H](CC=O)C[C@@H](C)[C@@H](O[C@@H]2CC[C@H](N(C)C)[C@@H](C)O2)/C=C/C=C/C[C@@H](C)OC(=O)C[C@H]1OC(C)=O,3.55 µM (active),
C[C@@H]1CCC[C@H](C)N1CCCC(O)(c1ccccc1)c1ccccn1 (stereo partly drawn),22.4 µM (active),
CC1(C)[C@H](C(=O)O)N2C(=O)C[C@H]2S1(=O)=O,11.2 µM (active),
CCN(CC)CCOC(=O)C(Cc1cccc2ccccc12)CC1CCCO1 (stereo not drawn),11.2 µM (active),
N#C/C(=C1/SC[C@@H](c2ccc(Cl)cc2Cl)S1)n1ccnc1,,inactive
CC(=O)c1ccc2c(c1)N(CCCN(C)C)c1ccccc1S2,12.6 µM (active),
COC(=O)Nc1nc2ccc(S(=O)c3ccccc3)cc2[nH]1 (stereo not drawn),1.78 µM (active),
Nc1c2ccccc2nc2ccccc12,,inactive
CN(C)CCCOC1(Cc2ccccc2)CCCCCC1,14.1 µM (active),
CCN(CC)CCOC(=O)C1(c2ccccc2)CCCC1,20 µM (active),
Cc1c(C)c2c(c(C)c1OC(=O)CCC(=O)OCCO)CC[C@@](C)(CCC[C@H](C)CCC[C@H](C)CCCC(C)C)O2,,inactive
CCC(=O)c1ccc2c(c1)N(CCCN(C)C)c1ccccc1S2,17.8 µM (active),
O=C(CCCN1CCN(c2ccc(F)cc2)CC1)NC1c2ccccc2CSc2ccccc21 (stereo not drawn),7.08 µM (active),
CCN(CC)CCNc1ccc(CO)c2sc3ccccc3c(=O)c12,14.1 µM (active),
CN(C)CCCSc1ccccc1NC(=O)/C=C/c1ccccc1,12.6 µM (active),

Compound,AC50,outcome
CN1CCN(C2=Nc3ccccc3Sc3ccc(Cl)cc32)CC1,,inactive
CC(C(O)c1ccccc1)N(C)CCOC(c1ccccc1)c1ccccc1 (stereo not drawn),2.82 µM (active),
CN(C)CCOc1ccccc1Cc1ccccc1,3.16 µM (active),
CCCC(C(=O)OCCN(CC)CC)(c1ccccc1)c1ccccc1,2.24 µM (active),
CC(C)C[C@@H]1[C@H](c2ccccc2)OC(=O)N1CCCN1CCCCCC1,8.91 µM (active),
C[C@H]1C[C@H]2[C@@H]3CCC4=CC(=O)C=C[C@]4(C)[C@@]3(Cl)[C@@H](O)C[C@]2(C)[C@@]1(O)C(=O)CO,20 µM (active),
O=C(CN1CCN(Cc2ccc3c(c2)OCO3)CC1)N1c2ccccc2Sc2ccccc21,25.1 µM (active),
CCC(C(=O)OCCOCCN(CC)CC)c1ccccc1 (stereo not drawn),22.4 µM (active),
CC(=O)c1ccc2c(c1)N(CCCN1CCC(CCO)CC1)c1ccccc1S2,2.82 µM (active),
CN1CCCC(n2nc(Cc3ccc(Cl)cc3)c3ccccc3c2=O)CC1 (stereo not drawn),3.16 µM (active),
COc1cccc(CCc2ccccc2OCC(CN(C)C)OC(=O)CCC(=O)O)c1 (stereo not drawn),2 µM (active),
Clc1ccc2c(c1)CCc1cccnc1C2=C1CCNCC1,7.94 µM (active),
CCN(CC)CCOC(=O)C(c1ccccc1)c1ccccc1,,inactive
N[C@H](C(=O)O)[C@@H](O)c1ccc(O)c(O)c1,20 µM (active),
Oc1cccc(-c2c3nc(c(-c4cccc(O)c4)c4ccc([nH]4)c(-c4cccc(O)c4)c4nc(c(-c5cccc(O)c5)c5ccc2[nH]5)CC4)C=C3)c1,22.4 µM (active),
COc1cc2c(cc1OC)-c1cc(=Nc3c(C)cc(C)cc3C)n(C)c(=O)n1CC2,15.8 µM (active),
c1ccc(-c2ccc(C(c3ccccc3)n3ccnc3)cc2)cc1 (stereo not drawn),14.1 µM (active),
c1ccc(OCc2ccc(CCCN3CCOCC3)cc2)cc1,20 µM (active),
CN1CCC(Nc2ncc3ncnc(Nc4ccc(F)c(Cl)c4)c3n2)CC1,,inactive

# Conditions: Ebola virus entry assay, reporter ratio channel; Channel type: primary
Compound,AC50,outcome
CN(C)CCCOc1nn(Cc2ccccc2)c2ccccc12,3.55 µM (active),
COc1ccc(/C=C/C(=O)c2ccc(OC)cc2OC)cc1,39.8 µM (active),
CCN(CC)CCOc1ccc(Cc2ccccc2)cc1,3.55 µM (active),
Cc1c(C)n(Cc2ccccc2)c2ccc(C(=O)OCCN(C)C)cc12,3.16 µM (active),
CCC(C(=O)OCCN1CCOC(c2ccccc2)C1C)c1ccccc1 (stereo not drawn),28.2 µM (active),
CO[C@@H]1[C@@H](O[C@@H]2O[C@H](C)[C@@H](O[C@H]3C[C@@](C)(O)[C@@H](O)[C@H](C)O3)[C@H](N(C)C)[C@H]2O)[C@@H](CC=O)C[C@@H](C)[C@@H](O[C@@H]2CC[C@H](N(C)C)[C@@H](C)O2)/C=C/C=C/C[C@@H](C)OC(=O)C[C@H]1OC(C)=O,3.55 µM (active),
C[C@@H]1CCC[C@H](C)N1CCCC(O)(c1ccccc1)c1ccccn1 (stereo partly drawn),22.4 µM (active),
CC1(C)[C@H](C(=O)O)N2C(=O)C[C@H]2S1(=O)=O,11.2 µM (active),
CCN(CC)CCOC(=O)C(Cc1cccc2ccccc12)CC1CCCO1 (stereo not drawn),11.2 µM (active),
N#C/C(=C1/SC[C@@H](c2ccc(Cl)cc2Cl)S1)n1ccnc1,39.8 µM (active),
CC(=O)c1ccc2c(c1)N(CCCN(C)C)c1ccccc1S2,12.6 µM (active),
COC(=O)Nc1nc2ccc(S(=O)c3ccccc3)cc2[nH]1 (stereo not drawn),1.78 µM (active),
Nc1c2ccccc2nc2ccccc12,,inactive
CN(C)CCCOC1(Cc2ccccc2)CCCCCC1,14.1 µM (active),
CCN(CC)CCOC(=O)C1(c2ccccc2)CCCC1,20 µM (active),
Cc1c(C)c2c(c(C)c1OC(=O)CCC(=O)OCCO)CC[C@@](C)(CCC[C@H](C)CCC[C@H](C)CCCC(C)C)O2,39.8 µM (active),
CCC(=O)c1ccc2c(c1)N(CCCN(C)C)c1ccccc1S2,17.8 µM (active),
O=C(CCCN1CCN(c2ccc(F)cc2)CC1)NC1c2ccccc2CSc2ccccc21 (stereo not drawn),7.08 µM (active),
CCN(CC)CCNc1ccc(CO)c2sc3ccccc3c(=O)c12,14.1 µM (active),
CN(C)CCCSc1ccccc1NC(=O)/C=C/c1ccccc1,12.6 µM (active),

Compound,AC50,outcome
CN1CCN(C2=Nc3ccccc3Sc3ccc(Cl)cc32)CC1,39.8 µM (active),
CC(C(O)c1ccccc1)N(C)CCOC(c1ccccc1)c1ccccc1 (stereo not drawn),2.82 µM (active),
CN(C)CCOc1ccccc1Cc1ccccc1,3.16 µM (active),
CCCC(C(=O)OCCN(CC)CC)(c1ccccc1)c1ccccc1,2.24 µM (active),
CC(C)C[C@@H]1[C@H](c2ccccc2)OC(=O)N1CCCN1CCCCCC1,8.91 µM (active),
C[C@H]1C[C@H]2[C@@H]3CCC4=CC(=O)C=C[C@]4(C)[C@@]3(Cl)[C@@H](O)C[C@]2(C)[C@@]1(O)C(=O)CO,20 µM (active),
O=C(CN1CCN(Cc2ccc3c(c2)OCO3)CC1)N1c2ccccc2Sc2ccccc21,25.1 µM (active),
CCC(C(=O)OCCOCCN(CC)CC)c1ccccc1 (stereo not drawn),22.4 µM (active),
CC(=O)c1ccc2c(c1)N(CCCN1CCC(CCO)CC1)c1ccccc1S2,2.82 µM (active),
CN1CCCC(n2nc(Cc3ccc(Cl)cc3)c3ccccc3c2=O)CC1 (stereo not drawn),3.16 µM (active),
COc1cccc(CCc2ccccc2OCC(CN(C)C)OC(=O)CCC(=O)O)c1 (stereo not drawn),2 µM (active),
Clc1ccc2c(c1)CCc1cccnc1C2=C1CCNCC1,7.94 µM (active),
CCN(CC)CCOC(=O)C(c1ccccc1)c1ccccc1,39.8 µM (active),
N[C@H](C(=O)O)[C@@H](O)c1ccc(O)c(O)c1,20 µM (active),
Oc1cccc(-c2c3nc(c(-c4cccc(O)c4)c4ccc([nH]4)c(-c4cccc(O)c4)c4nc(c(-c5cccc(O)c5)c5ccc2[nH]5)CC4)C=C3)c1,22.4 µM (active),
COc1cc2c(cc1OC)-c1cc(=Nc3c(C)cc(C)cc3C)n(C)c(=O)n1CC2,15.8 µM (active),
c1ccc(-c2ccc(C(c3ccccc3)n3ccnc3)cc2)cc1 (stereo not drawn),14.1 µM (active),
c1ccc(OCc2ccc(CCCN3CCOCC3)cc2)cc1,20 µM (active),
CN1CCC(Nc2ncc3ncnc(Nc4ccc(F)c(Cl)c4)c3n2)CC1,,inactive
